Source: PubChem BioAssay AID585 (National Center for Advancing Translational Sciences (NCATS), 2007)
The whole screen tested about 71,000 compounds, of which about 1,300 (1.8%) were called active. Where a call stands in place of a potency, no number is given. Calls come from the whole dose curve. This excerpt belongs to a sample that is enriched for actives.

molecular target: Beta-lactamase (Escherichia coli (strain K12)) (UniProt P00811); test: Promiscuous and Specific Inhibitors of AmpC Beta-Lactamase (assay without detergent); conditions: AmpC nitrocefin hydrolysis, absorbance 480 nm, no detergent; series mostly up to 28.7 µM
Sequence (P00811 whole entry, looked up): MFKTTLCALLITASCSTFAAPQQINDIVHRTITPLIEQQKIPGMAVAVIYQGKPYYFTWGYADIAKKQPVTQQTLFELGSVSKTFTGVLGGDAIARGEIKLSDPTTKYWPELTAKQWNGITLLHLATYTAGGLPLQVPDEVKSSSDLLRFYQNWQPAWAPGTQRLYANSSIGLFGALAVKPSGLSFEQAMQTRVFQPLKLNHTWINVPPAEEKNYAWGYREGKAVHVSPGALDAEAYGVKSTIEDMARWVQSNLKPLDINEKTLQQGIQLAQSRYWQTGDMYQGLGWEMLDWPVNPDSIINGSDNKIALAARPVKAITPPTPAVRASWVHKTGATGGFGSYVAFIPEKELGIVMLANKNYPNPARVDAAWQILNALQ
Experimental: NIH Molecular Libraries Screening Centers Network [MLSCN]
NIH Chemical Genomics Center [NCGC]
PI Name: Shoichet, Brian K.
This aggregation profiling approach exploits the sensitivity of aggregate formation to detergent. Inhibition of b-lactamase is measured in the presence and absence of 0.01% Triton X-100. See Pubchem assay "Promiscuous and Specific Inhibitors of AmpC Beta-Lactamase (assay with detergent)" for related screen. Compounds that inhibit only in the absence of detergent are considered likely promiscuous aggregators.
A screen of 1,030 compounds was performed in Brian Shoichet's lab in 96-well format. AmpC activity was measured by following the absorbance at 480 nm. Nitrocefin is a chromogenic substrate: while nitrocefin is yellow (lmax 390 nm), the product of its hydrolysis is red (lmax 486 nm, 17,000 M-1). AmpC beta lactamase was provided by Brian Shoichet and Brian Feng, UCSF.
NCGC Assay Protocol Summary:
20 mM phosphate buffer, pH 7.0
Triton X-100: No Detergent screen: 0.0001%, Detergent screen: 0.01%.
Buffer in columns 3 and 4 as negative control (no enzyme).
5.3 nM AmpC in columns 1, 2, 5-48. Titration of UCSF compound 9 control (from 10 mM, then 1:2) pin-transferred to column 2. Column 1 is neutral (100% activity).
Six uL of reagents were dispensed to 1536-well Greiner black clear bottom plates. Compounds and controls (23 nL) were transferred via Kalypsys PinTool. The plates were incubated for 15 min at room temperature, and then 2 uL of 800 uM solution of nitrocefin was added to start the reaction. The plates were immediately transferred to and read every 20 seconds for 4 min on ViewLux (Perkin-Elmer) High-throughput CCD imager using 480 nm absorbance protocol. During dispense, reagent bottles were kept submerged into 4 deg C water bath.
Keywords: NIH Roadmap, MLSCN, MLI, MLSMR, qHTS, NCGC, AmpC Beta-Lactamase, Aggregation.
Potency is the fitted concentration of half-maximal effect.

Q: For `CCOc1ccccc1C1CC(c2ccc(Cl)cc2)Nc2nc(N)nn21` (stereo not drawn), which Potency is on record?
A: Its Potency is “inactive”.

Q: With `CC(=O)Nc1ccn(Cc2c(F)cccc2Cl)n1` as the molecule, how does the Potency read?
A: The Potency was “inactive”.

Q: `O=C(CCN1C(=O)C2C3C=CC(C3)C2C1=O)Nc1ccccc1F` (stereo not drawn) was tested. Which Potency did it give?
A: The Potency was “inactive”.

Q: With `Cc1nc2ccc(S(=O)(=O)NCC(=O)NCCN3CCCCC3C)cc2s1` (stereo not drawn) as the molecule, how does the Potency read?
A: The Potency was “inactive”.

Q: How did the Potency turn out when `O=C(NCc1ccco1)C1CCCN(S(=O)(=O)c2cccc3nonc23)C1` (stereo not drawn) was run?
A: The Potency was “inactive”.

Q: With `Cn1nc(-c2ccc(Cl)cc2)c2cc(C(=O)NCc3ccco3)sc21` as the molecule, how does the Potency read?
A: Its Potency is 3.16 µM (active).

Q: For `CCOC(=O)CNC(=O)CSc1nnc(COc2ccc(Cl)cc2)n1CC`, which Potency is on record?
A: Its Potency is “inactive”.

Q: How did the Potency turn out when `O=c1cc(-c2ccc(O)c(O)c2)oc2cccc(O)c12` was run?
A: Its Potency is “inactive”.

Q: For `Cc1cccc(CC(=O)Nc2c3c(nn2-c2cccc(Cl)c2)CS(=O)C3)c1` (stereo not drawn), which Potency is on record?
A: Its Potency is “inactive”.

Q: How did the Potency turn out when `O=C(NCc1cccs1)C1CCN(S(=O)(=O)c2ccc3c(c2)OCCO3)CC1` was run?
A: The Potency was “inactive”.

Q: For `Cc1nc(-c2ccc(NC(=O)c3cccs3)cc2)cs1`, which Potency is on record?
A: The Potency was “inactive”.

Q: For `CCOc1ccc(S(=O)(=O)n2ccnc2)c2ccccc12`, which Potency is on record?
A: The Potency was 3.98 µM [single pt active] (active).

Q: How did the Potency turn out when `O=C(CCC(=O)OCC(F)(F)C(F)F)NCc1ccccc1` was run?
A: Its Potency is “inactive”.

Q: For `C=CCOC(=O)COCCC(C)C`, which Potency is on record?
A: The Potency was “inactive”.

Q: For `C=CCNC(=O)C1CC=CCC1C(=O)O` (stereo not drawn), which Potency is on record?
A: The Potency was “inactive”.

Q: For `Cc1nc2nc(SCC(=O)NCc3ccco3)nn2c(C)c1Cc1ccccc1`, which Potency is on record?
A: The Potency was “inactive”.

Q: For `Cc1ccc(NC(=O)C2CC(c3ccc(F)cc3)=NO2)cc1` (stereo not drawn), which Potency is on record?
A: Its Potency is “inactive”.

Q: Which Potency does the source give for `CC(C)c1nnc(NC(=O)C2CCCN2S(=O)(=O)c2ccc(Cl)cc2)s1` (stereo not drawn) here?
A: The Potency was “inactive”.

Q: Which Potency does the source give for `CC(C)(C)c1cc(C(=O)NCc2cccnc2)ccn1` here?
A: The Potency was “inactive”.

Q: Which Potency does the source give for `Cc1oc2nc(SCC(=O)NCc3cccnc3)nc(N)c2c1C` here?
A: The Potency was “inactive”.

Q: For `CCOc1ccccc1C(=O)NCCCn1ccnc1`, which Potency is on record?
A: The Potency was “inactive”.

Q: Which Potency does the source give for `Cc1ccc(C2CC(c3cccc(C)c3)n3nc(N)nc3N2)cc1` (stereo not drawn) here?
A: The Potency was 3.98 µM [single pt active] (active).

Q: For `CC1(C)CC(=O)C=C(NC2CC(C)(C)NC(C)(C)C2)C1`, which Potency is on record?
A: Its Potency is “inactive”.

Q: Which Potency does the source give for `Cc1ccc(S(=O)(=O)N2CC(=O)Nc3ccccc32)cc1C` here?
A: Its Potency is “inactive”.

Q: For `O=C1CN(C(=O)COC(=O)C2CC(=O)N(Cc3ccco3)C2)c2ccccc2N1` (stereo not drawn), which Potency is on record?
A: The Potency was “inactive”.

Q: Which Potency does the source give for `O=C(O)CCCC(=O)Nc1ccccc1-n1ccnc1` here?
A: The Potency was “inactive”.

Q: `CCOC(=O)N1CCC(NC(=O)c2cnn3ccccc23)CC1` was tested. Which Potency did it give?
A: The Potency was 3.98 µM [single pt active] (active).

Q: How did the Potency turn out when `COc1ccc(C2CC(c3ccc(C)cc3)Nc3ncnn32)cc1` (stereo not drawn) was run?
A: Its Potency is “inactive”.

Q: How did the Potency turn out when `O=C(NCc1ccco1)C1CCCN(S(=O)(=O)c2cnc[nH]2)C1` (stereo not drawn) was run?
A: Its Potency is 3.98 µM [single pt active] (active).

Q: Which Potency does the source give for `CN(C)c1nc(N)nc(CSc2nnnn2-c2cccc3ccccc23)n1` here?
A: Its Potency is “inactive”.

Q: With `FC(F)Oc1ccccc1C1CC(c2ccc(Br)s2)Nc2ncnn21` (stereo not drawn) as the molecule, how does the Potency read?
A: Its Potency is “inactive”.

Q: `Cc1cc2cc(CN(Cc3cccs3)Cc3nnnn3CC3CCCO3)c(=O)[nH]c2cc1C` (stereo not drawn) was tested. Which Potency did it give?
A: The Potency was “inactive”.

Q: How did the Potency turn out when `COc1ccc2oc(=O)c(C(=O)O)cc2c1` was run?
A: The Potency was “inactive”.

Q: With `COc1ccc(CCN(C)CCN2C(=O)c3ccccc3C2=O)cc1OC` as the molecule, how does the Potency read?
A: Its Potency is “inactive”.

Q: How did the Potency turn out when `CN1CCC2(CC1)NC(=O)NC2=O` was run?
A: Its Potency is “inactive”.

Q: For `CCOC(=O)c1sc(=S)n2c1[nH]c(=O)c1ccc(C(=O)OC)cc12`, which Potency is on record?
A: The Potency was 12.6 µM (active).

Q: For `c1ccc(-c2cn3cccnc3n2)cc1`, which Potency is on record?
A: The Potency was “inactive”.

Q: How did the Potency turn out when `Cc1noc(C)c1S(=O)(=O)N1CCCC(C(=O)Nc2nccs2)C1` (stereo not drawn) was run?
A: Its Potency is 3.98 µM [single pt active] (active).

Q: For `CCN1CCCC1CNC(=O)Cn1cnc2ccc(S(=O)(=O)N3CCC(C)CC3)cc2c1=O` (stereo not drawn), which Potency is on record?
A: Its Potency is “inactive”.

Q: Which Potency does the source give for `Cc1nc(N2CCN(c3ncccn3)CC2)c2oc3ccccc3c2n1` here?
A: The Potency was “inactive”.

Q: `CCCc1cc(=O)[nH]c(SCc2ccc(C#N)cc2)n1` was tested. Which Potency did it give?
A: The Potency was “inactive”.

Q: How did the Potency turn out when `Cn1cccc1C(=O)NC(=O)COC(=O)Cc1coc2ccc3ccccc3c12` was run?
A: The Potency was 12.6 µM (active).

Q: For `CCOc1ccccc1NC(=O)C1CCN(S(=O)(=O)c2c(C)nn(C)c2C)CC1`, which Potency is on record?
A: Its Potency is “inactive”.

Q: How did the Potency turn out when `O=C1N=C(N2CCOCC2)CS1` was run?
A: The Potency was “inactive”.

Q: With `C=CCSc1nnc(Cn2c(=O)sc3ccccc32)n1C` as the molecule, how does the Potency read?
A: The Potency was 3.98 µM [single pt active] (active).

Q: With `COc1cc2c(cc1OC)C(c1ccncc1)CC(=O)N2` (stereo not drawn) as the molecule, how does the Potency read?
A: Its Potency is “inactive”.

Q: Which Potency does the source give for `Nc1nc2n(n1)C(c1ccco1)CC(c1ccc(Cl)c(Cl)c1)N2` (stereo not drawn) here?
A: Its Potency is “inactive”.

Q: Which Potency does the source give for `O=C(CN1C(=O)COc2ccccc21)Nc1ccc(F)cc1` here?
A: Its Potency is 3.98 µM [single pt active] (active).

Q: How did the Potency turn out when `COc1ccccc1NC(=O)C1=C(C)Nc2nnnn2C1c1cccc(Br)c1` (stereo not drawn) was run?
A: The Potency was “inactive”.

Q: With `O=C(c1ccco1)N1CCN(C(=O)C2CC(c3ccc(Cl)c(Cl)c3)=NO2)CC1` (stereo not drawn) as the molecule, how does the Potency read?
A: The Potency was “inactive”.

Q: Which Potency does the source give for `CCOc1ccc(C(C)C)cc1S(=O)(=O)n1nc(C)cc1C` here?
A: The Potency was “inactive”.

Q: For `CC1CCN(c2oc(-c3ccccc3F)nc2C#N)CC1`, which Potency is on record?
A: Its Potency is “inactive”.

Q: `CCCC1C(c2ccccc2)C(C#N)(C#N)C2(C#N)CC1(N)NC2=O` (stereo not drawn) was tested. Which Potency did it give?
A: The Potency was “inactive”.

Q: Which Potency does the source give for `CC(C)(O)C#Cc1ccc(C(=O)N2CCC(C(N)=O)(N3CCCCC3)CC2)cc1` here?
A: The Potency was “inactive”.

Q: For `O=C(NCc1ccco1)c1nc(-c2ccccc2)n(-c2ccccc2)n1`, which Potency is on record?
A: Its Potency is “inactive”.

Q: With `CCOc1ccc(Cn2nnc(C(=O)NCc3ccccc3)c2N)cc1` as the molecule, how does the Potency read?
A: The Potency was 3.16 µM [single pt active] (active).

Q: `CCOC(=O)N1CCN(C(=O)c2cc3c(ccc4ccccc43)oc2=O)CC1` was tested. Which Potency did it give?
A: Its Potency is “inactive”.

Q: Which Potency does the source give for `CN1CCN(S(=O)(=O)c2ccc3[nH]cc(C(=O)O)c(=O)c3c2)CC1` here?
A: Its Potency is “inactive”.

Q: How did the Potency turn out when `CN/C(=C\[N+](=O)[O-])NCCSCc1csc(CN(C)C)n1` was run?
A: Its Potency is “inactive”.

Q: For `C=CC(=C)CCC=C(C)C`, which Potency is on record?
A: The Potency was “inactive”.

Q: For `Cc1cccc2c1N(CC(=O)OC(C)C)C(=O)C2=O`, which Potency is on record?
A: Its Potency is “inactive”.

Q: With `Cc1cc(N2C(=O)C(=O)/C(=C(/O)c3ccc(Cl)cc3)C2c2cccc(Br)c2)no1` (stereo not drawn) as the molecule, how does the Potency read?
A: The Potency was “inactive”.

Q: Which Potency does the source give for `C=C1c2cc(CC)ccc2NC(=O)N1c1ccc(C)cc1` here?
A: Its Potency is 3.98 µM [single pt active] (active).
